Over roughly 59,000 sequences, the read-out has its median near -0.00055; the lowest 2% begin near -2. Only a selection was taken, and the lowest values are over-represented in it overall.

The nature of the test: Identification of proteins required for the processing of the EWS-FLI1 nascent transcript.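 Also: robust z of luciferase light less the median z of siRNAs with the same seed.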 Conditions: TC32 Ewing sarcoma NR0B1-luc vs CMV-luc (EWS-FLI1 target promoter against control promoter), 48 h; screened at 20 nM (by protocol). The procedure, abridged: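 Genome-wide siRNA screen (Ambion v4.1, three siRNAs per gene, 20 nM final, RNAiMax) in Ewing sarcoma TC32 cells carrying NR0B1-promoter or CMV-promoter luciferase; OneGlo luciferase read 48 h post-transfection. Data normalized, z-score-MAD transformed and seed-adjusted.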
Regarding AAAAGGAUUGCUGAAAUGG against LOC650293, the seed-corrected z-score turned out to be 0.542.
UGUCUUCGAUGUUUCAUCG against DOK6 gave a seed-corrected z-score of -2.6.
AAUUUAAUAGUGUUUGUGC against PLPP4: the seed-corrected z-score stood at 0.11.
In the case of AAGUCUACAAGUGAUCUCU against ATP6V0E2-AS1 it was -2.23.
In the case of AAUAUGUCGUUGUAAGUGC against ZNF644 it was -0.209.
In the case of UUCGGUUGAACCUUGUCUG against ORC2 it was -0.39; in that of UAGCUAUUACCUUACAUUG against HRG, 0.409; in that of UUCUGACUGAGAGCUAUGG against BNIP3L, -0.338.
Take UGUAGACAAAGUACUGGGC against CNTN2: the seed-corrected z-score is -0.261.
As to UCAAAGGUCACGGUCAGGA against PRDM15, the seed-corrected z-score is -1.
AACUGGACUGGAAUUGUUU against CXCR1 displayed a seed-corrected z-score of -0.419.
The sequence AUCUAUCUGACCCAAAUCC against HNRNPH1 registered a seed-corrected z-score of -2.26.
With AAACUGGUCAUCAUCCACC against SIKE1 the figure was 0.42.
In the case of UAUGUGGUUAGUCCGUGUG against GTF3C1 it was 0.362; in that of AAAGGUCAAUUCUUGAUGG against OR2L8, 1.81.
Sequence UCAUCUUCUCCAACUUUUC against GINS2 gave a seed-corrected z-score of 0.362.
In the case of UGAAGUAAUGGUGAGAGGG against CRYAB it was 0.664; in that of AUCUCUUCCACUUCCGAGG against SMARCB1, -2.19.
Turning to AAAAGUCCAAACAAUACCC against GPR156, the seed-corrected z-score was -0.327.
In the case of UUGUAUCCAAAGAUGAUUC against PLXDC2 it was -0.0677.
The sequence UUAGAGUAAGUAAAUAUCC against RPS18P5 came in with a seed-corrected z-score of -0.219.
AUAAUCACACUGUCAACUG against ACAA2 displayed a seed-corrected z-score of -0.323.
The sequence AGAUCUAUUACUUCCAGGG against LRRC34 registered a seed-corrected z-score of -3.45.
In the case of UUUACGUCCAAAGUAGCAC against SEC23B it was -0.0983; in that of UUAGCUGCUAGAAACAAGG against CCNT1, -2.99; in that of UUCGGUAUCGUCUGUAUCC against USP8, -1.37.
Regarding UAUUAGCACAGUGUAAGGC against PDE10A, the seed-corrected z-score is -0.276.
The sequence UGAUGAGCGACUCUCCUGG against C9orf142 gave a seed-corrected z-score of -0.422.
In turn, UUCUGUCCAAUUGUCGCUG against JTB came in with a seed-corrected z-score of -0.0311.
With AUAAAACUCAUCUGAGUCC against CYP11B2 the figure was 0.754; with UUAAACUCCACGUCGUCAG against SIRPB1, -0.756.
With UGAUUGGUUACUGCCCAGG against TAS2R20 the figure was -4.87.
In turn, UUGCUAAACAGGGCCUUGC against MCRS1 registered a seed-corrected z-score of 1.49.
With UUCAUUAUCGAUUUUUGCC against CYB5R2 the figure was -0.288; with UUUGGGCUUAGCGGCUUUG against HIST1H1B, -2.05; with UCCCUUCACAAAGAAAGAG against TLDC2, 0.201.
For UCCGUUAUAAACAAACAGG against ITGA11, the seed-corrected z-score was -0.259.

For the origin of these results see PubChem BioAssay AID1159506 (National Center for Advancing Translational Sciences (NCATS), 2015).
